Experimental findings from the supplement of paper PMC11018630 are described below.

Each structure is given as a SMILES string. Structures can show the parent of a compound that is named as a salt. ± gives the standard deviation of the averaged measurements. In all, about 1,100 compounds were measured (“day of extracellular matrix detachment from plate”: median about 16, lowest 2% from about 10 on). The entries come from a sample that favours the lowest values as a whole.

The subject of the assay is RDEB dermal fibroblasts EB71. Briefly: day of extracellular matrix detachment from plate (days); higher = delayed detachment (less fibrotic matrix). Particulars: compound concentration: 10 uM.
`CN1CCC(=C2c3ccccc3CCn3c(C=O)cnc32)CC1` [Alcaftadine]: the “day of extracellular matrix detachment from plate” value (from here on “day”) came to 19.3 ± 2.5.

In the case of `O=C([O-])c1ccccc1O.[Na+]` [Sodium salicylate], the “day” value was 14. With `O=C(O[C@H]1CN2CCC1CC2)N1CCc2ccccc2[C@@H]1c1ccccc1` [Solifenacin succinate] the figure was 27.3 ± 2.9; with `CN(C)[C@@H]1C(O)=C(C(N)=O)C(=O)[C@@]2(O)C(O)=C3C(=O)c4c(O)ccc(Cl)c4[C@@](C)(O)[C@H]3C[C@@H]12` [Chlortetracycline HCl], 23 ± 6.9.

Consider `COc1ccc(CNc2nc(N3CCC[C@H]3CO)ncc2C(=O)NCc2ncccn2)cc1Cl` [Avanafil], for which the “day” value is 18. Turning to `CC[C@@H]1/C=C(\C)C[C@H](C)C[C@H](OC)[C@H]2O[C@@](O)(C(=O)C(=O)N3CCCC[C@H]3C(=O)O[C@H](/C(C)=C/[C@@H]3CC[C@H](Cl)[C@H](OC)C3)[C@H](C)[C@@H](O)CC1=O)[C@H](C)C[C@@H]2OC` [Pimecrolimus], the “day” value came to 17.7 ± 4. Consider `CN1CCOC(c2ccccc2)c2ccccc2C1` (stereo unspecified) [Nefopam HCl], for which the “day” value was 20. `CO[C@H]1/C=C/O[C@@]2(C)Oc3c(C)c(O)c4c(O)c(c(/C=N/N5CCN(C)CC5)c(O)c4c3C2=O)NC(=O)/C(C)=C\C=C\[C@H](C)[C@H](O)[C@@H](C)[C@@H](O)[C@@H](C)[C@H](OC(C)=O)[C@@H]1C` [Rifampin]: the “day” value was 12.

For the compound `CCCS(=O)(=O)Nc1ccc(F)c(C(=O)c2c[nH]c3ncc(-c4ccc(Cl)cc4)cc23)c1F` [Vemurafenib (PLX4032, RG7204)], the “day” value came out at 14 ± 1.7. Turning to `Clc1ccc(CCC(Cn2ccnc2)Sc2c(Cl)cccc2Cl)cc1` (stereo unspecified) [Butoconazole nitrate], the “day” value stood at 16. For `Nc1ccc(S(=O)(=O)Nc2ncccn2)cc1` [Sulfadiazine], the “day” value was 12. In the case of `Nc1ccc(S(=O)(=O)Nc2ncccn2)cc1` [Sodium sulfadiazine], the “day” value worked out at 18.2 ± 3.1.

As for `N=C(N)NC(=N)N1CCOCC1` [Moroxydine HCl], the “day” value worked out at 19.3 ± 6.3.

Consider `Cc1cc(-n2c(=O)[nH]c(=O)n(C)c2=O)ccc1Oc1ccc(SC(F)(F)F)cc1` [Toltrazuril], for which the “day” value was determined as 15.7 ± 2.9. `Clc1ccc(Nc2nnc(Cc3ccncc3)c3ccccc23)cc1` [Vatalanib (PTK787) 2HCl]: the “day” value is 25. With `CNC(=O)[C@H](Cc1ccccc1)NC(=O)[C@H](CC(C)C)[C@H](CSc1cccs1)C(=O)NO` [Batimastat (BB-94)] the figure was 9 ± 1.7; with `CNC(=O)[C@@H](NC(=O)[C@H](CC(C)C)[C@H](O)C(=O)NO)C(C)(C)C` [Marimastat(BB-2516)], 11.7 ± 1.1; with `CNC(=O)[C@H](Cc1c[nH]c2ccccc12)NC(=O)[C@@H](CC(=O)NO)CC(C)C` [Ilomastat (GM6001, Galardin)], 15. With `O=c1ccc2ccc(OCCCCN3CCN(c4cccc5sccc45)CC3)cc2[nH]1` [Brexpiprazole] the figure was 17; with `CC(C)[C@H](N)C(=O)OCCOCn1cnc2c(=O)nc(N)[nH]c21` [Valaciclovir HCl], 15.7 ± 6.3. With `OCCOc1ccc(/C(=C(/CCCl)c2ccccc2)c2ccccc2)cc1` [Ospemifene] the figure was 13; with `Cc1ccc(C(=O)C(C)CN2CCCCC2)cc1` (stereo unspecified) [Tolperisone HCl], 13. As for `CCCCN1CCCCC1C(=O)Nc1c(C)cccc1C` (stereo unspecified) [Bupivacaine HCl], the “day” value came to 19.3 ± 6.3. Regarding `CO[C@H]1C[C@@H]2CC[C@@H](C)[C@@](O)(O2)C(=O)C(=O)N2CCCC[C@H]2C(=O)O[C@H]([C@H](C)C[C@@H]2CC[C@@H](OCCO)[C@H](OC)C2)CC(=O)[C@H](C)/C=C(\C)[C@@H](O)[C@@H](OC)C(=O)[C@H](C)C[C@H](C)/C=C/C=C/C=C/1C` [Everolimus (RAD001)], the “day” value was 25. As for `CC[C@H]1[C@@H](O)[C@@H]2[C@H](CC[C@]3(C)[C@@H]([C@H](C)CCC(=O)O)CC[C@@H]23)[C@@]2(C)CC[C@@H](O)C[C@@H]12` [Obeticholic Acid], the “day” value was 16.3 ± 1.1. With `C#C[C@]1(O)CC[C@H]2[C@@H]3CCC4=CCCC[C@@H]4[C@H]3C(=C)C[C@@]21CC` [Desogestrel] the figure was 17. For `Cc1cc(C#N)cc(C)c1Oc1nc(Nc2ccc(C#N)cc2)nc(N)c1Br` [Etravirine (TMC125)], the “day” value amounted to 18. Consider `C=C(c1ccc(C(=O)O)cc1)c1cc2c(cc1C)C(C)(C)CCC2(C)C` [Bexarotene], for which the “day” value came to 9. On to `CC1(C)CCC(C)(C)c2cc(NC(=O)c3ccc(C(=O)O)cc3)ccc21` [Tamibarotene], for which the “day” value turned out to be 19. Turning to `Cc1ccc([C@@H]2O[C@H](CO)[C@@H](O)[C@H](O)[C@H]2O)cc1Cc1ccc(-c2ccc(F)cc2)s1` [Canagliflozin], the “day” value was determined as 18.

Consider `Oc1cc(O)c(Cl)cn1` [Gimeracil], for which the “day” value stood at 12. With `O=C(O)c1cc(/N=N/c2ccc(O)c(C(=O)O)c2)ccc1O` [Olsalazine Sodium] the figure was 17.3 ± 2.9; with `CC(C)NC[C@H](O)COc1ccc(CCOCC2CC2)cc1` [Levobetaxolol HCl], 16 ± 3.5.

Regarding `C[C@]12CC[C@H](O)CC1=CC[C@@H]1[C@@H]2CC[C@]2(C)C(n3cnc4ccccc43)=CC[C@@H]12` [Galeterone], the “day” value was found to be 20 ± 1.7. With `CCOC(=O)CC(=O)N1CCSC1COc1ccccc1OC` (stereo unspecified) [Moguisteine] the figure was 15.3 ± 2.3. With `Clc1ccc2c(c1)CCc1cccnc1C2=C1CCNCC1` [Desloratadine], the “day” value came to 28. With `NC(=O)C(c1ccccc1)(c1ccccc1)[C@@H]1CCN(CCc2ccc3c(c2)CCO3)C1` [Darifenacin HBr] the figure was 23.2 ± 7.2; with `CC(C)/N=c1\cc2n(-c3ccc(Cl)cc3)c3ccccc3nc-2cc1Nc1ccc(Cl)cc1` [Clofazimine], 13. With `C[C@@H]1O[C@@H](OC[C@H]2O[C@@H](Oc3c(-c4ccc(O)c(O)c4)oc4cc(O)cc(O)c4c3=O)[C@H](O)[C@@H](O)[C@@H]2O)[C@H](O)[C@H](O)[C@H]1O` [Rutin] the figure was 18.3 ± 8.1; with `CNC[C@H](O)[C@@H](O)[C@H](O)[C@H](O)CO` [Meglumine], 12. Next, `Cc1cccc(CN2CCN(C(c3ccccc3)c3ccc(Cl)cc3)CC2)c1` (stereo unspecified) [Meclizine 2HCl]: 12; `OCCOCCN1CCN(C(c2ccccc2)c2ccc(Cl)cc2)CC1` (stereo unspecified) [Hydroxyzine 2HCl]: 18; `O=C(O)COCCN1CCN(C(c2ccccc2)c2ccc(Cl)cc2)CC1` (stereo unspecified) [Cetirizine DiHCl]: 10.3 ± 1.1. Take `C#C[C@]1(O)CC[C@H]2[C@@H]3CCC4=CC(=O)CC[C@@H]4[C@H]3C(=C)C[C@@]21CC` [Etonogestrel]: the “day” value is 20. With `CC(C)Oc1ccc(-c2nc(-c3cccc4c3CC[C@@H]4NCCO)no2)cc1C#N` [Ozanimod (RPC1063)] the figure was 16.3 ± 1.1; with `Cc1cccc(Nc2ccncc2S(=O)(=O)NC(=O)NC(C)C)c1` [Torsemide], 15.7 ± 6.3; with `CN1CCN2c3ccccc3Cc3ccccc3C2C1` (stereo unspecified) [Mianserin HCl], 9.67 ± 1.1. As for `NC1=NCC2c3ccccc3Cc3ccccc3N12` (stereo unspecified) [Epinastine HCl], the “day” value was determined as 13. Next, `CN1CCN2c3ncccc3Cc3ccccc3C2C1` (stereo unspecified) [Mirtazapine]: 12. Next, `C=C[C@]1(C)C[C@@H](OC(=O)CSC(C)(C)CNC(=O)[C@H](N)C(C)C)[C@]2(C)[C@H](C)CC[C@]3(CCC(=O)[C@H]32)[C@@H](C)[C@@H]1O` [Valnemulin HCl]: 19. With `C[C@]12CC[C@@H]3c4ccc(O)cc4CC[C@H]3[C@@H]1CC[C@@H]2OC(=O)CCC1CCCC1` [Estradiol Cypionate] the figure was 13.

On to `C[C@@H]1COC(Nc2ccc3ncnc(Nc4ccc(OCc5nccs5)c(Cl)c4)c3c2)=N1` [Varlitinib], for which the “day” value is 31.

Regarding `C[C@H](CCC(=O)O)[C@H]1CC[C@H]2[C@@H]3CC[C@@H]4C[C@H](O)CC[C@]4(C)[C@H]3CC[C@]12C` [Lithocholic acid], the “day” value is 15.3 ± 2.3. As to `C[C@H](CCC(=O)O)[C@H]1CC[C@H]2[C@@H]3[C@H](O)C[C@@H]4C[C@H](O)CC[C@]4(C)[C@H]3CC[C@]12C` [Chenodeoxycholic Acid], the “day” value was found to be 15.7 ± 6.3.

Take `C[C@H](CCC(=O)O)[C@H]1CC[C@H]2[C@@H]3[C@@H](O)C[C@@H]4C[C@H](O)CC[C@]4(C)[C@H]3CC[C@]12C` [Ursodiol]: the “day” value was 10.3 ± 1.1. Next, `CO[C@H]1/C=C/O[C@@]2(C)Oc3c(C)c(O)c4c(O)c(c(/C=N/N5CCN(C6CCCC6)CC5)c(O)c4c3C2=O)NC(=O)/C(C)=C\C=C\[C@H](C)[C@H](O)[C@@H](C)[C@@H](O)[C@@H](C)[C@H](OC(C)=O)[C@@H]1C` [Rifapentine]: 12.

On to `C[C@@H]1CC(=O)NN=C1c1ccc(NN=C(C#N)C#N)cc1` [Levosimendan], for which the “day” value came out at 19.3 ± 6.3. Next, `CC[C@@H](CO)NCCN[C@@H](CC)CO` [Ethambutol HCl]: 15.3 ± 2.3. As for `Cc1c(C)c2c(c(C)c1O)CC[C@@](C)(CCC[C@H](C)CCC[C@H](C)CCCC(C)C)O2` [Vitamin E], the “day” value was 17.3 ± 2.5. Consider `CCOc1ccccc1OC(c1ccccc1)C1CNCCO1` (stereo unspecified) [Reboxetine mesylate], for which the “day” value is 18. Next, `N[C@@H](CC(=O)N1CCn2c(nnc2C(F)(F)F)C1)Cc1cc(F)c(F)cc1F` [Sitagliptin phosphate monohydrate]: 18; `C#C[C@]1(O)CC[C@H]2[C@@H]3CCC4=CC(=O)CC[C@@H]4[C@H]3CC[C@@]21C` [Norethindrone]: 19; `C#C[C@]1(O)CC[C@H]2[C@@H]3CCc4cc(OC)ccc4[C@H]3CC[C@@]21C` [Mestranol]: 10 ± 1.7. With `C#C[C@]1(O)CC[C@H]2[C@@H]3CCc4cc(O)ccc4[C@H]3CC[C@@]21C` [Ethinyl Estradiol] the figure was 14; with `CCC(C)(C)c1ccc(CC(C)CN2C[C@@H](C)O[C@@H](C)C2)cc1` (stereo partly specified) [Amorolfine HCl], 12; with `Cc1cc(/C=C/C#N)cc(C)c1Nc1ccnc(Nc2ccc(C#N)cc2)n1` [Rilpivirine], 27.
